HP1b binding inh: blocks HP1-beta chromodomain binding to methylated histone tails. P83916. AlphaScreen HP1-beta / biotin-H3K9me3 peptide binding. Potency, µM (series often up to 114 µM), without a hit: at the top dose activity change, negative = inhibition, most hits filed as inhibitors. 0.56% of 390,000 active. AID 540317; further: nearly all actives have a fitted effect of over 70% in size
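HP1-beta protein (50 nM final) preincubated 30 min at room temperature with biotinylated H3(1-18)K9me3 peptide (50 nM) in PBS pH 7.4, 0.01% Tween-20, then compound added for 30 min. AlphaScreen streptavidin donor/nickel chelate acceptor beads (10 ug/mL final), 30 min dark, luminescence read.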
Sfp PPTase inh: blocks B. subtilis Sfp PPTase activity; Q9F4F7; Biochemical Sfp PPTase activity, qHTS; Potency, µM, inactives show largest response in the series, negative = inhibition, actives largely listed as inhibitors; 3.5% of 310,000 active; AID 1490;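 further: the enzyme is Sfp with the accession as filed and its product quenches rhodamine fluorescence; 0% = enzyme reaction without inhibitor and -100% = no enzyme wells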
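With Hepes-Na pH 7.6 buffer containing 10 mM MgCl2, Sfp (15 nM) modified BHQ-2-YbbR (12.5 uM) using rhodamine-CoA (5 uM). Two reads 30 minutes apart at 525/598 nm yielded each well's rate.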
BAZ2B block: inhibitors of human BAZ2B bromodomain. Q9UIF8. AlphaScreen BAZ2B-H3K14Ac peptide displacement. Potency, µM (series often up to 114 µM), without a hit: top-dose activity change, negative = inhibition, hits mostly inhibitors. 4.4% of 360,000 active. AID 504333; further: on the % scale 0 is the no-effect control and ±100 the full control effect; nearly all actives have a fitted effect of over 60% in size
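Complex of BAZ2B and biotin-H3K14Ac (50 nM apiece) forms over 30 min at RT, then faces library compounds up to 110 uM for another 30 min; AlphaScreen beads added, 20 min dark incubation, luminescence read.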
G9a block: G9a (human) methyltransferase inhibition. Q96KQ7. G9a H3K9 monomethylation, AlphaScreen, 2 h. Potency, µM (top dose mostly 102 µM), for inactives: at the top dose activity, negative = inhibition, usual class: inhibitors. 8.8% of 350,000 active. AID 504332; further: on the % scale 0 is the no-effect control and ±100 the full control effect; nearly all actives have a fitted effect of over 75% in size
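Compounds were preincubated with 20 nM G9a for 15 min, after which biotinylated H3K9 peptide (500 nM) and SAM (20 uM) started a 2 h room-temperature reaction. Monomethylated product was quantified by antibody-based AlphaScreen chemiluminescence.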
JMJD2A Tudor: JMJD2A Tudor domain (human) inhibition; O75164; AlphaScreen JMJD2A-Tudor / H3K4me3 peptide binding; Potency, µM (doses to about 114 µM), inactives show at the highest dose activity change, negative = inhibition, actives largely listed as inhibitors; 4.4% of 390,000 active; AID 504339; further: on the % scale 0 is the no-effect control and ±100 the full control effect; nearly all actives have a fitted effect of over 50% in size
Target sequence (O75164 whole entry, looked up, the tested form may be a part): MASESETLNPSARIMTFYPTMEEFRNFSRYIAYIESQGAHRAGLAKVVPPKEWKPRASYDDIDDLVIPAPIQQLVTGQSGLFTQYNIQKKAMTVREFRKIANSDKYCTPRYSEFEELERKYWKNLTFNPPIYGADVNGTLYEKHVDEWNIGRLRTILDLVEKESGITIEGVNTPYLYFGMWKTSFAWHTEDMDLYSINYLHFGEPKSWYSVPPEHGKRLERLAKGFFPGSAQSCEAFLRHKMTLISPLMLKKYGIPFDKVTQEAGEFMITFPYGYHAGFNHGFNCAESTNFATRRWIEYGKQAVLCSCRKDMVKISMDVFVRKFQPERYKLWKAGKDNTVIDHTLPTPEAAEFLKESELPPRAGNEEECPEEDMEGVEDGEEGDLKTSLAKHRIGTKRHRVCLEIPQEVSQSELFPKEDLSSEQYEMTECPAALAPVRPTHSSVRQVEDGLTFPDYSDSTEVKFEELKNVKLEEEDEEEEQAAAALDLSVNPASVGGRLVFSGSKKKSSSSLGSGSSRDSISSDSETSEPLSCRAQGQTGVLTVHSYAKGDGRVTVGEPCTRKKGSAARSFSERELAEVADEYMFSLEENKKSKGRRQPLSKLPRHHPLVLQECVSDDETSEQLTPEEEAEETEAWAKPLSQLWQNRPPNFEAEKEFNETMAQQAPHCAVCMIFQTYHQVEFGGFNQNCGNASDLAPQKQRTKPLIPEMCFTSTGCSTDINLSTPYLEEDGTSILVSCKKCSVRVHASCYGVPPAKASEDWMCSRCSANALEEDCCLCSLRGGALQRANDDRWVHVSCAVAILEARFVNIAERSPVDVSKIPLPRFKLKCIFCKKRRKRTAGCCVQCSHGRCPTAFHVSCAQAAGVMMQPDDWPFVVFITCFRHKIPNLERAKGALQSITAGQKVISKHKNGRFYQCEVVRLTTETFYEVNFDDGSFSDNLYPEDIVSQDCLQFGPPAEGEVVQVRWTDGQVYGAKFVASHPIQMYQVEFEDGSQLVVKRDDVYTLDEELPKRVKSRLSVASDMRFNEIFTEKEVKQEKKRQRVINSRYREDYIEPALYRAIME
Starred values were filed as active, the others as inactive; ? = inconclusive; · = not tested or not shown; [ ] = another dose, or the depositor's remark. Shown are actives, neighbours in structure and some others; about 12% of the full set was active somewhere. The call rests on the fitted dose curve; in most records, active means well fitted curve in the direction sought with a large enough effect; inconclusive means small, poorly fitted or top-dose-only effect, or another doubt; inactive means no such curve, though single readings can be large; an effect the other way counts as inactive or inconclusive. Potency means the concentration at half of the fitted maximal effect.

SMILES | HP1b binding inh | Sfp PPTase inh | BAZ2B block | G9a block | JMJD2A Tudor
COCCNC(=S)N1CCc2cc(OC)c(OC)cc2C1COc1cc(C)cc(C)c1 (centres undefined) | -2% | 14% | ? | -8%[59 µM] | ?
COCCN(C(=O)c1ccc(N2CCCC2=O)cc1)c1c(N)n(Cc2ccccc2)c(=O)[nH]c1=O | 35% | · | 6% | 7.9µM* | -12%
C/C(=N\NC(=O)C1CCCC1)c1ccc(C(C)C)cc1 | 29% | 14% | -4% | 0% | -5%
S=C1NCN(Cc2ccccc2)CN1 | 48% | 8% | 24% | ? | -20%
Cc1[nH]c2ccccc2c1-c1nc(N)sc1C | 7% | -1% | ? | 71µM* | -23%
COCCCNc1cc(C)nc2ccccc12 | 22% | 6% | 8% | 13% | -13%
O=c1c(Cc2ccc(F)cc2)c(O)ccn1Cc1ccco1 | 52% | 10% | -15% | -7% | -1%
O=C(CCc1ccccc1)NC1CCCc2ccccc21 (centres undefined) | 34% | -10% | 2% | 11% | -14%
CC(C)(C)OC(=O)NS(=O)(=O)Nc1ccccc1Br | -5% | 0% | · | · | 35µM*
CCOc1ccc(NCC(=O)N/N=C/C=C/c2ccccc2)cc1 | -7% | 6% | ? | 11µM* | ?
CS(=O)(=O)N(Cc1ccccc1)c1ccc(C(=O)Nc2ccc3c(c2)OCO3)cc1 | 8% | 11% | 6% | ? | -16%
O=C(O)c1ccc(-n2cccc2/C=C2/SC(=O)N(CC(=O)N3CCCC3)C2=O)cc1 | 14µM* | -8% | 8.9µM* | 8.9µM* | 10µM*
CCN1CCN(c2oc(-c3ccccc3C)nc2S(=O)(=O)c2ccccc2)CC1 | -29% | · | ? | 35µM* | ?
Cc1cc([N+](=O)[O-])nn1CC(=O)NCCCN1CCOCC1 | 20% | 22% | 10% | -10% | -7%
Oc1ccc(Cl)cc1C1=Nc2ccccc2N=C(c2cccc(Br)c2)C1 | 94% | · | -2% | 53%[59 µM] | 56%
CCOC(=O)c1[nH]cnc1C(=O)NC(C)C | -8% | 2% | -37% | ? | 35µM*
CCOC(=O)C1=C(C)N(c2ccc(OCC)cc2)C(=O)/C1=C\c1ccco1 | 45µM* | 50µM* | 8.9µM* | ? | 22µM*
COc1cccc(CN2CCN(S(=O)(=O)c3ccc(NC(C)=O)cc3)CC2)c1OC | ? | 19% | -16% | -11% | 2.5µM*
COc1ccc(N2CCN(C(=O)C3CCCN(S(=O)(=O)c4ccc(F)cc4)C3)CC2)cc1 (centres undefined) | -17% | -15% | 40µM* | · | -32%
C/C(=N\Nc1ncnc2sc(C)c(C)c12)c1ccccn1 | 9%[57 µM] | 12% | 7.1µM* | 25µM* | 32µM*
CCC(C)Nc1nc2c(c(=O)n(C)c(=O)n2C)n1Cc1ccc(F)cc1 (centres undefined) | 21% | 5% | -4% | 9%[12.7 µM] | -11%
CCn1c(O)c(C=NC2CCCC(C)C2C)sc1=S (centres undefined) | ? | -9% | ? | ? | ?
CCOC(=O)c1c(SCc2ccccc2)n[nH]c1N | 23% | 10% | -12% | 8% | -33%
COc1ccccc1N1CCN(C(=O)CN2C(=O)COc3ccc(S(=O)(=O)N4CCCCCC4)cc32)CC1 | 16% | · | ? | 2%[59 µM] | -29%
COCCCN1C2=C(C(=O)CC(C)(C)C2)C(c2ccc(OC)c(OC)c2)C2=C1CC(C)(C)CC2=O | 23% | 25% | -17% | 71µM* | -11%
SMILES | HP1b binding inh | Sfp PPTase inh | BAZ2B block | G9a block | JMJD2A Tudor
Cc1cc(N2CCN(c3ccc(C(F)(F)F)cc3[N+](=O)[O-])CC2)c2ccccc2n1 | -26% | 71µM* | 25µM* | · | 45µM*
COc1ccc(-c2csc(NC(=O)C3=COCCO3)n2)cc1OC | 7% | · | ? | 56µM* | -23%
CC(=O)Nc1ccc(SCC(=O)c2cc(C)n(-c3ccccc3F)c2C)cc1 | -30% | ? | 45µM* | ? | ?
Cn1c(=O)cc(N)n(-c2ccccc2)c1=O | -2% | 5% | 5% | 20% | -16%
O=C(Nc1ccccc1N1CCCC1)c1ccc(N2CCCC2=O)cc1 | 8% | · | -24% | 35µM* | -23%
S=C(Nc1ccc(Oc2ccccc2)cc1)N(CCCN1CCOCC1)Cc1ccccn1 | -13% | -76% | ? | 32µM* | -16%
Cc1cccc(NC(=O)c2cc([N+](=O)[O-])ccc2NC2CCCCC2)c1 | -18% | 14% | ? | ? | -48%
Cc1cc(C)cc(C(=O)NC(CC(N)=O)c2ccc(N3CCC(Cc4ccccc4)CC3)c([N+](=O)[O-])c2)c1 (centres undefined) | 20% | 2% | ? | 50µM* | -20%
CCC1(O)C(=O)OCc2c1cc1n(c2=O)Cc2cc3c(N)cccc3nc2-1 (centres undefined) | 30% | · | · | · | -6%
CCN1C(=O)[C@H]2[C@@H](c3ccc(C)cc3)N3C(=O)N(c4ccc(OC)cc4)C(=O)[C@@]3(CC)[C@H]2C1=O | 31% | · | -3% | 11%[2.33 µM] | -4%
N#C/C(=C/c1cn(CC(=O)O)c2ccccc12)C(=O)Nc1ccccc1 | 15% | 10% | -28% | ? | -7%
Cn1c(SCC(O)c2ccccc2)nnc1-c1ccc2ccccc2c1 (centres undefined) | 35% | 1% | -7% | ? | -3%
CC1CCN(S(=O)(=O)c2ccc3nc(Nc4cccc(F)c4)ccc3c2)CC1 | 85% | · | 26% | 25%[59 µM] | 31%
O=C1c2cccnc2C(O)N1Cc1ccco1 (centres undefined) | 12% | 4% | 10% | 6%[59 µM] | -14%
CN1CCC(N(C)C(=O)/C=C/c2cn(-c3ccccc3)nc2-c2cccs2)CC1 | -24% | ? | -28% | -18% | ?
CN1CCN(C=NC2=NN(c3cccc(C(F)(F)F)c3)CC2)CC1 | ? | -9% | ? | 2.8µM* | ?
CC(=O)N1CCOc2cc(S(=O)(=O)Nc3cccc(C(F)(F)F)c3)c(Cl)cc21 | 61% | · | 2% | 0%[59 µM] | -26%
Cn1c(/C=N/NC(=O)c2ccccc2Br)nc2ccccc21 | 35% | ? | 8%[57.1 µM] | 33%[0.501 µM] | -17%
Cc1cc(Cl)nc2ccc(Cc3ccc4nc(Cl)cc(C)c4c3)cc12 | 34% | 7% | -2% | -6%[59 µM] | -5%
O=C(Nc1cnc2ccccc2c1)c1ccncc1 | 68% | 1% | -6% | -34% | -6%
CCOC(=O)c1cnc(-n2nc(C)cc2C)nc1NC | 15% | ? | 3% | 45µM* | -34%
Cc1ccc(/C=C2/SC(=O)NC2=S)o1 | ? | 22µM* | 50µM* | 18µM* | 40µM*
CCC(=O)Nc1nnc(SCC(=O)NC2CCCC2)s1 | 21% | 7% | 7% | ? | -5%
OCCNCCSc1nc(C2CCCCC2)n(-c2ccccc2Cl)n1 | -11% | -24% | ? | ? | 0.89µM*
O=C(NCCCN1CCCC1)C1CCN(C(=O)c2cc3sccc3n2Cc2ccc(F)cc2)CC1 | 16% | -8% | ? | 50µM* | -19%
CCOC(=O)C1=C(C)N(C[C@@H]2CC[C@@H](Cc3ccc(-c4ccccc4)cc3)O2)C(=O)NC1c1ccc(SCc2ccco2)c([N+](=O)[O-])c1 (some centres undefined) | -8% | · | · | · | 40µM*
S=c1[nH]nc(COc2ccccc2)n1C1CCCCC1 | 9% | 4% | 0% | 2.5µM* | 50µM*
CC1CCCN(c2nc(NCc3ccco3)nc(N)c2[N+](=O)[O-])C1 (centres undefined) | ? | -7% | 50µM* | ? | ?
CC(=O)c1cccc(N=Cc2c(O)ccc3ccccc23)c1 | -10% | 11% | ? | 1.6µM* | 71µM*

Screens (PubChem)
